This excerpt belongs to a sample that is enriched for hits.
Mm-Cpn inhibitor = blocks the Methanococcus maripaludis chaperonin Mm-Cpn. actives 0.031% (n = 330,000). Potency, µM (titrated, usually from 76.9 µM), inactives show at the top dose activity, negative = inhibition, most hits filed as inhibitors. purified Mm-Cpn ATPase, ADP Transcreener TR-FRET; further: on the % scale 0 is the no-effect control and ±100 the full control effect; nearly all actives have a fitted effect of over 80% in size
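Purified archaeal Mm-CPN (25nM final) preincubated 10 min at 37degC with compound, then 10uM ATP for 30 min at 37degC; ADP measured by HTRF Transcreener TR-FRET; buffer 30 mM TRIS pH 7.4, 100mM KCl, 5mM MgCl2, 1mM DTT.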
a7 integrin act = activates integrin-mediated alleviation for muscular dystrophy; Potency, µM (series often up to 38.3 µM), without a hit: at the highest dose activation, usual class: activators; alpha7betagal myoblasts, beta-gal FDG fluorescence, 48 h; actives 0.064% (n = 350,000); AID 624291;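 further: 100% = response of the positive control SU9516; nearly all actives have a fitted effect of over 60% in size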
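alpha7betagal+/- myoblasts (passage 13, 250/well) treated 48 h at 37C with compounds at 1:260 dilution of DMSO stock. Lysed, then beta-galactosidase activity read as FDG fluorescence (ex 480/em 540) after 30 min, with pre-read for autofluorescence.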
ClpP mod = qHTS Assay for Activators of ClpP. purified B. subtilis ClpP, FRET peptide cleavage, 20 min. Potency, µM (highest dose often 57.5 µM), for inactives: at the top dose activity change, negative = active. actives 1.9% (n = 340,000); active means well fitted falling curve with a large enough effect; inconclusive means small, poorly fitted or top-dose-only effect; inactive means no such curve, though single readings can be large or run the other way; further: the source files actives as falling curves though it sought activators and does not explain the sign; nearly all actives have a fitted effect of over 65% in size
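FRET quenching reversal measured ClpP activation: 10 microg/mL B. subtilis ClpP at pH 8 with the FRET-FV decapeptide, read at 430 nm after 320 nm excitation. The 20-min minus 0-min signal was scaled between DMSO/no-enzyme wells and ADEP (5.8 microM final).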
USP2a block = blocks human ubiquitin-specific protease USP2a. USP2 core, Ub-CHOP2 coupled fluorogenic reporter, 485/531. Potency, µM (titrated, usually from 38.3 µM), inactives show at the top dose activity change, negative = inhibition, usual class: inhibitors. actives 0.01% (n = 330,000). AID 463254;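 further: plate controls were DMSO wells for no effect and full inhibition by NEM control for full effect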
Target sequence (O75604 whole entry, looked up): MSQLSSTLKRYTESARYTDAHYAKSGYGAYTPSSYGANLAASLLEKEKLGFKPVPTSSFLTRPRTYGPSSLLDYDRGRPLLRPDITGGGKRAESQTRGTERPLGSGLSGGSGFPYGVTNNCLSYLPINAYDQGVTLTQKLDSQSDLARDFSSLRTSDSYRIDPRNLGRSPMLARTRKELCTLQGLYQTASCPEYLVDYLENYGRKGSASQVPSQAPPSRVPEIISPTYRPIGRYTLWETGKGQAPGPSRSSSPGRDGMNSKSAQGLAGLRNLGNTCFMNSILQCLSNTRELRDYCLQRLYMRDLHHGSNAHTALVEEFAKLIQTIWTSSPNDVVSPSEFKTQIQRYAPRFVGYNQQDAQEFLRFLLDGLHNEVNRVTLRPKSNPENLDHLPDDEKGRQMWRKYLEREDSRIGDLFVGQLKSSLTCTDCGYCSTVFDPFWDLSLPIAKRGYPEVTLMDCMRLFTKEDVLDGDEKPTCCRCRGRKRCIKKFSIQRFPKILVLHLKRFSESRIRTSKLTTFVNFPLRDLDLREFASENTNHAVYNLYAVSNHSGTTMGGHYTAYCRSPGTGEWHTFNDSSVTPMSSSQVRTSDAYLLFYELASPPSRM
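Deubiquitinase activity read as fluorescence (485/531 nm) after Ub-CHOP2 cleavage activates the enterokinase reporter on its substrate; USP2 core 10nM, Ub-CHOP2 and substrate 25nM each, 30min compound preincubation then 60min RT; data normalized to NEM, curves fitted.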
p53 reactivation = mutant p53 re-activation in reporter cells; H1299 p53-A138V BP100-luciferase reporter, luminescence, 24 h; Potency, µM (highest dose often 92.2 µM), without a hit: at the highest dose activity change, positive = activation, most hits filed as activators; actives 0.063% (n = 320,000); AID 504706; further: % of control where 0% means no effect; nearly all actives have a fitted effect of over 45% in size
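H1299 (p53-null), stable ts p53-A138V + BP100-Luc; 1000 cells/well, Opti-MEM/10% FBS; cpd 4 pt, 1:5; 24 h, 37 deg C, 5% CO2; detection reagent 10 min RT; luminescence.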
Eya2 phos inh = blocks the phosphatase activity of human Eya2; actives 0.006% (n = 330,000); recombinant Eya2, OMFP fluorescence dephosphorylation (OMFP is methylfluorescein phosphate); O00167; Potency, µM (top dose mostly 76.9 µM), for the others: at the highest dose activity, negative = inhibition, actives largely listed as inhibitors; further: on the % scale 0 is the no-effect control and ±100 the full control effect
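Eya2 (0.2 uM) preincubated 10 min at ambient with compound, then OMFP substrate added at 50 uM; 10 min reaction in 50 mM HEPES pH 7.5, 50 mM NaCl, 5 uM MgCl2, 0.05% BSA, 1 mM DTT. Fluorescence read at Ex 485/Em 525 nm.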
Active calls of the source: *; ? = inconclusive; nt = no result given; ! = a repeat was not active; [ ] = another dose, or the depositor's remark. Unless noted, the call rests on the fitted dose curve; in most records, active means well fitted curve in the direction sought with a large enough effect; inconclusive means small, poorly fitted or top-dose-only effect, or another doubt; inactive means no such curve, though single readings can be large; an effect the other way counts as inactive or inconclusive. Potency means the concentration at half of the fitted maximal effect.

SMILES	Mm-Cpn inhibitor	a7 integrin act	ClpP mod	USP2a block	p53 reactivation	Eya2 phos inh
COc1ccc2cc(S(=O)(=O)NC3CC(C)(C)NC(C)(C)C3)ccc2c1	-1%	-42%	28µM*	-2%	1%	1%
COc1ccc2c(-c3ccccc3)cc(N3CCOCC3)nc2c1	-2%	-36%	32µM*	-10%	-17%	-21%
O=c1[nH]c2cc3c(cc2cc1CN(CCCO)Cc1nnnn1Cc1ccc(F)cc1)OCO3	-1%	5%	32µM*	4%	16%	-19%
COc1ccc2oc(C(=O)OCC(=O)NC(C)(C#N)C3CC3)c(C)c2c1 (centres undefined)	0%	19%	32µM*	1%	2%	-10%
CCn1cc(C(=O)O)c(=O)c2cc(S(=O)(=O)N3CCCCCC3)ccc21	-1%	0%	-4%	4%	-5%	-5%
O=S(=O)(NC(=NC1CCCCC1)c1ccccc1F)c1ccccc1	-4%	10µM*	nt	-3%	2%	-6%
c1ccc(-c2cnc(-c3cccnc3)o2)cc1	-4%	3%	?	0%	25µM*	3%
COc1ccc(NC(=O)C(c2ccccc2)N(C)C(=O)/C=C\c2ccc3c(c2)OCO3)cc1 (centres undefined)	nt	nt	4%	nt	nt	nt
O=C(Nc1ccc(Cl)cc1Cl)[C@@H]1CC=C[C@@H]2CCN(Cc3ccccc3)C(=O)[C@@H]21	nt	nt	1%	nt	nt	nt
O=C(Nc1ccc2c(c1)C(=O)NC2=O)c1cc(Cl)ccc1Cl	-18%	13%	32µM*	1%	5%	-7%
COc1ccc(-n2cnc3c(sc4nccc(N(C)C)c43)c2=O)cc1	0%	?	14µM*	0%	-10%	-3%
CC(=O)CSc1nc(-c2ccccc2)c(-c2ccccc2)o1	1%	21%	28µM*	1%	-4%	7%
Nc1c(C(=O)NCc2ccco2)sc2nc(N3CCOCC3)c3c(c12)CCCC3	-16%	-25%	?	-9%	6%	6%
Clc1ccc(Cn2c3c(c4ccccc42)CCc2cc4ccccc4nc2-3)cc1	nt	nt	4%	nt	nt	nt
CC(C)n1nc(C(=O)Oc2ccc(Cl)cc2)c2ccccc2c1=O	-1%	12%	18µM*	-2%	18%	-2%
COc1ccc(C2(C(=O)Nc3nncs3)CCCC2)cc1	-2%	19%	2%	3%	-1%	8%
COc1ccc(-c2cc3ccccc3n2CC(O)CN2CCC(C)CC2)cc1 (centres undefined)	-6%	-16%	4%	2%	7%	5%
CCOc1ccccc1Cn1c(=O)oc2ccc(C)cc21	0%	-38%	25µM*	0%	-11%	-22%
CCCC1OC2C[C@@H]3[C@H]4CCC5=CC(=O)C=C[C@]5(C)[C@H]4C(O)C[C@]3(C)[C@]2(C(=O)CO)O1 (some centres undefined)	nt	nt	-3%	nt	nt	nt
O=C(Cn1nc(-c2ccccc2)ccc1=O)NCc1ccc(F)cc1Cl	nt	nt	-14%	nt	nt	nt
COc1ccc2c(c1)c[n+](C)c1c3cc(OC)c(OC)cc3ccc21	nt	nt	-14%	nt	nt	nt
Cc1cc(C)nc(Nc2nc(C)c3cc4c(cc3n2)OCO4)n1	-6%	-2%	16µM*	2%	-24%	-32%
COc1ccc(-c2cc(NCc3ccccn3)n3ncnc3n2)cc1	0%	-17%	5%	-10%	-5%	11%
CC1(C)Cc2c(C#N)c(N3CCN(C(=O)c4ccco4)CC3)nc(Cc3ccccc3)c2CO1	?	6%	28µM*	3%	-4%	-11%
Cc1ccc(C)c(S(=O)(=O)c2nnn3c2nc(NCc2cccs2)c2sccc23)c1	nt	nt	28µM*	nt	nt	nt
SMILES	Mm-Cpn inhibitor	a7 integrin act	ClpP mod	USP2a block	p53 reactivation	Eya2 phos inh
Cc1ccc(CNCc2cn[nH]c2-c2ccc(C)cc2)cc1	nt	nt	2%	nt	nt	nt
O=C(C[n+]1cccc(Br)c1)c1ccc(I)cc1	nt	nt	0%	nt	nt	nt
CCN/C=C(\C#N)S(=O)(=O)c1ccc(Br)cc1	-1%	-10%	1%	0%	-1%	5%
Cc1cccc(CNC(=O)CSCc2cnn(-c3ccccc3)c2-n2cccc2)c1	nt	nt	1%	nt	nt	nt
COc1cccc(NC(=O)c2cn(C3CCCCC3)c(=O)c3c2c2ccccc2n3C)c1	nt	nt	32µM*	nt	nt	nt
COc1cc(C(=O)NCCc2csc(-c3ccc(Cl)cc3)n2)cc(OC)c1OC	nt	nt	-11%	nt	nt	nt
COc1cccc(NC(=O)c2oc3ccc(S(=O)(=O)N(C)C4CCCCC4)cc3c2C)c1	nt	nt	25µM*	nt	nt	nt
O=Cc1cnc(N2CCCCC2)s1	2%	11µM*	-4%	1%	17%	-1%
Cc1cnc2ccccc2c1/C=C/c1ccc(N(C)C)cc1	nt	nt	0%	nt	nt	nt
NS(=O)(=O)c1ccc(CCNC(=O)C2CCN(S(=O)(=O)c3c(Cl)cccc3Cl)CC2)cc1	0%	0%	nt	1%	-1%	-9%
O=C(COC(=O)c1ccccc1-n1cnnn1)c1ccc(Br)cc1	-3%	-9%	16µM*	1%	18%	23%
COc1cccc(CNC(=O)CCC(=O)N2CC(C)Sc3ccccc32)c1 (centres undefined)	nt	nt	-1%	nt	nt	nt
CCCCCc1c(O)c2ccccc2[nH]c1=O	0%	8%	25µM*	0%	-1%	-2%
CC(C)C1OC2(C)OC(=N)C1(C#N)C(C#N)(C#N)C2c1ccccc1 (centres undefined)	-2%	6%	1%	4%	1%	-10%
CCc1ccc(NC(=O)CSC2=Nc3ccccc3C3=NC(CC(=O)NC4CCCCC4)C(=O)N23)cc1 (centres undefined)	nt	nt	0%	nt	nt	nt
Cc1cc(=O)oc2cc(OCC(=O)OCC(=O)Nc3ccc(C(N)=O)cc3)ccc12	0%	13%	nt	4%	0%	-16%
CC(=O)NC(Cc1c(F)c(F)c(F)c(F)c1F)C(=O)NCC(N)C(=O)c1ccccc1 (centres undefined)	nt	nt	0%	nt	nt	nt
CC(C)Cn1c(/C=C/c2ccccc2)nc2ccccc21	-2%	-7%	7.1µM*	0%	?	-7%
Cc1ccc(C)c(NC(=S)NC(NC(=O)Cc2ccccc2)C(Cl)(Cl)Cl)c1 (centres undefined)	0%	15%	-2%	2%	-11%	-21%
COc1cc(OC)c(C(=O)Nc2cccc(C(C)=O)c2)cc1OC	-3%	-2%	16µM*	3%	9%	-4%
Cc1cc2cc(C(c3nnnn3C3CCCC3)N(Cc3cccnc3)Cc3ccco3)c(=O)[nH]c2cc1C (centres undefined)	-15%	-35%	?	-1%	4%	4%
CC(=O)N1CCCc2cc(S(=O)(=O)NC(C(=O)NC3CCCCC3)C(C)C)ccc21 (centres undefined)	-19%	-20%	16µM*	4%	-13%	-2%
COc1ccc(CN2CCc3c([nH]c4ccccc34)C2)c(OC)c1C	-1%	-17%	28µM*	3%	nt	-1%

Assay outcomes as filed in PubChem.
